# Measured values taken from ChEMBL document CHEMBL4296182, “CO-ADD screening of NIH NCI Diversity Set V”.
# For part of these data: Potency and affinity values are given separately.
# Key:
# Staphylococcus aureus = experiment: Antibacterial activity against Staphylococcus aureus MRSA ATCC 43300 (CO-ADD:GP_020); MIC in CAMBH media using NBS plates, by Resazurin F(560/590); assay type: functional; conditions: Concentration 20 uM, ASSAY_TEST Inhibition of Bacterial Growth, detection method Resazurin, Fluorescence (ex560/em590), MEDIA CAMHB, plate type 384well, CORNING #3640, time 18 hr
# Acinetobacter baumannii = experiment: Antibacterial activity against Acinetobacter baumannii ATCC 19606 (CO-ADD:GN_034); MIC in CAMBH media using NBS plates, by Resazurin F(560/590); assay type: functional; conditions: Concentration 20 uM, ASSAY_TEST Inhibition of Bacterial Growth, detection method Resazurin, Fluorescence (ex560/em590), MEDIA CAMHB, plate type 384well, CORNING #3640, time 18 hr
# Escherichia coli = experiment: Antibacterial activity against Escherichia coli ATCC 25922 (CO-ADD:GN_001); MIC in CAMBH media using NBS plates, by Resazurin F(560/590); assay type: functional; conditions: Concentration 20 uM, ASSAY_TEST Inhibition of Bacterial Growth, detection method Resazurin, Fluorescence (ex560/em590), MEDIA CAMHB, plate type 384well, CORNING #3640, time 18 hr
# Klebsiella pneumoniae = conditions: Concentration 20 uM; ASSAY_TEST Inhibition of Bacterial Growth; detection method Absorption (OD600); MEDIA CAMHB; plate type 384well; NBS; CORNING #3640; time 18 hr
# Candida albicans = conditions: 20 µM
# Cryptococcus neoformans = conditions: Concentration 20 uM; ASSAY_TEST Inhibition of Fungal Growth; detection method Resazurin; Absorption (OD600-OD570); plate type 384well; NBS; CORNING #3640
Structure (SMILES),Inhibition (Staphylococcus aureus) [%],Inhibition (Acinetobacter baumannii) [%],Inhibition (Escherichia coli) [%],Inhibition (Klebsiella pneumoniae) [%],Inhibition (Candida albicans) [%],Inhibition (Cryptococcus neoformans) [%]
COc1cccc(OCC(O)CN2CCN(c3ccc(Cl)cc3)CC2)c1 (centres undefined),13.17,4.14,2.15,0.79,0.05,-12.54
COc1cc(/C=C2\CCOC2=O)cc(OC)c1OC,4.75,13.86,8.29,12.15,2.88,-2.47
Clc1ccc(Nc2nnc(-c3ccc4c(c3)OCO4)o2)cc1,-8.18,6.42,9.52,10.29,4.12,44.25
CS/C(=C\c1ccc(C(=O)c2ccc(C)cc2)n1C)[S+](C)[O-] (centres undefined),7.5,7.53,1.09,18.35,3.75,1.32
O=C(/C=C\c1ccc2ccccc2n1)c1cc(Cl)ccc1O,-11.69,-4.27,-19.12,3.11,16.4,-1.96
CC(=O)O.N=c1ccn2c(n1)OC1C(O)C(CO)OC12 (centres undefined),0.21,-10.07,8.11,17.17,-0.52,-12.02
Cc1ccc(S(=O)(=O)CCOC(=O)CNC(=O)OCc2ccccc2)cc1,0.28,8.19,0.72,12.65,2.97,-8.5
Cc1oc2c(c(C)nn2-c2ccccc2)c(=O)c1Cl,-0.13,-6.85,7.16,9.65,14.3,35.87
NNC(=O)CNc1cccc(Br)c1,11.03,1.39,7.55,8.17,1.56,-4.46
CCN(CC)Cc1cc2[nH]c3c4ccc(Cl)cc4ncc3c2cc1OC,9.09,18.93,-2.05,30.45,-0.29,-5.75
NC(=N\c1ccc(N)cc1)/C(N)=N/c1ccc(N)cc1,-1.65,-17.09,7.03,7.69,0.22,-12.28
COc1cc(NC(=O)c2cc3ccccc3cc2O)c(OC)cc1Cl,15.9,4.67,-1.76,8.39,2.82,-1.31
Cn1c(=O)c2c(nc(N3CCOCC3)n2C)n(C)c1=O,9.23,6.55,2.94,9.52,2.91,-9.23
CCCCCCCC1(C)NC(=O)NC1=O (centres undefined),7.54,3.29,6.05,5.77,0.59,-12.36
CCC(C)Nc1nc2c(c(=O)n(C)c(=O)n2C)n1C (centres undefined),12.63,12.04,-1.91,12.65,3.5,-7.05
COc1ccc2nc3cc(Cl)ccc3c(C#N)c2c1,10.22,12.04,6.91,7.74,4.11,-4.51
COc1ccc(OCC(O)CN2CCN(c3ccc(Cl)cc3)CC2)cc1 (centres undefined),-0.5,8.48,10.52,5.97,-0.41,-11.59
CSC(=O)NC(=O)NC(=O)c1ccc([N+](=O)[O-])cc1,9.19,0.18,3.52,12.66,-0.48,44.26
O=C1NCCc2c1[nH]c1ccccc21,-13.58,-2.97,-11.15,6.5,2.99,-7.2
Cc1nc(SCC(=O)O)n[nH]1 [TIAZOTIC ACID],14.48,-8.95,7.99,14.92,2.04,-0.18
CC(C)(C)N1CCC1CN (centres undefined),2.17,-8.31,10.97,10.11,3.04,-5.34
CCCCN1C(=O)CC(C(=O)OCC)=C1C,-5.09,-15.76,-0.5,-4.24,1.93,-4.18
CCOC(=O)C(=O)Cc1nc2ccccc2s1,2.9,-6.12,10.05,6.52,16,-6.27
Nc1ccc2c(c1Cl)C(=O)c1ccc(N)c(Cl)c1C2=O,3.14,-5.21,14.11,8.12,-1.01,17.48
Sc1nccn1-c1ccccc1Cl,5.33,14.25,-3.3,6.92,3.82,-5.04

Structure (SMILES),Inhibition (Staphylococcus aureus) [%],Inhibition (Acinetobacter baumannii) [%],Inhibition (Escherichia coli) [%],Inhibition (Klebsiella pneumoniae) [%],Inhibition (Candida albicans) [%],Inhibition (Cryptococcus neoformans) [%]
Nc1cc([N+](=O)[O-])ccc1N1C(=O)CCCC1=O,5.36,15.02,-8.9,10.57,7.24,-9.22
C1CCCC(NC2=NCCO2)CCC1,-8.35,-11.54,-9.72,4.38,-2.21,-3.14
COc1cc(OC)c2c(=O)cc(-c3cccnc3)oc2c1,13.2,11.57,-0.96,9.22,2.37,-8.93
Sc1nc2ccccc2c2ccccc12,-5.22,-10.6,1.21,0.71,24.1,19.7
CNC(=O)c1nn(C)c(=O)[nH]c1=O,3.46,-10.49,19.05,15.09,4.6,-7.3
[O-][n+]1ccc(CC(O)(C(F)(F)F)C(F)(F)F)cc1,-9.72,-5.31,-11.83,9.87,4.37,-2.34
O=[N+]([O-])c1ccccc1CSc1nc(O)c2nc[nH]c2n1,26.98,9.09,5.06,15.06,1,-13.62
O=c1oc2c(cc1O)oc(=O)c1cc(O)c(O)c(O)c12,7.4,17.2,5.53,31.38,14.8,-7.17
C[C@@]1(c2ccccc2)O[C@@H]2C[C@H]3[C@@H]4CCC5=CC(=O)C=C[C@]5(C)[C@@]4(F)[C@@H](O)C[C@]3(C)[C@]2(C(=O)CO)O1 [AMCINAFIDE],5.72,-8.64,8.97,3.86,4.92,-9.65
S=C1SCN(CCc2ccccc2)CN1CCc1ccccc1,-3.89,1.92,3.19,4.28,31.3,-3.46
CCOC(=O)c1c(C)c(C(=O)OCC)n(C)c1C,8.23,6.43,-8.3,6.99,4.68,10.56
NC1=NC(Nc2ccccc2)=NC(c2ccccc2)N1 (centres undefined),10.62,4,5.99,5.54,6.21,-14.92
O=C(Nc1ccccc1)Oc1cccnc1O,7.3,9.45,-1.58,18.58,5.22,-7.26
Cn1c(CO)cnc1-c1ccccc1,2.4,0.07,-8.68,2.59,2.13,-3.98
O=C(NC1(N2CCOCC2)CC1)c1ccc(Cl)cc1,6.77,-6.57,-5.43,3.34,2.83,-0.42
Sc1ncnc2c1ncn2C1CCCC1,12.18,-2.05,10.82,10.23,3.52,-6.41
Oc1c(Cl)cc(Cl)cc1C1Nc2ccccc2-n2cccc21 (centres undefined),8.71,9.53,-0.55,11.09,1.7,-0.72
CC(=O)Oc1ccc(OC(C)=O)c2c1CC(C)=C(C)C2,4.66,-3.24,12.77,4.69,1.46,-18.35
CC(=O)OCC1OC(COC(C)=O)(c2ccc(C)cc2)C(OC(C)=O)C1OC(C)=O (centres undefined),-7.68,-11.43,15.38,10.58,-0.8,-5.49
Cc1c(COC(=O)NC(C)C)c(COC(=O)NC(C)C)c2n1CS(=O)(=O)C2,22.95,-7.7,11.68,15.71,3.64,-8.35
S=c1c2nc[nH]c2ncn1CCSC1=NC=NC2=NC=NC21 (centres undefined),4.54,-14.19,7.44,7.27,5.38,-9.8
Cc1ccc(C)c(C(=O)CCC(=O)O)c1,9.56,8.73,0.68,19.18,8,-5.46
CCC/C(C)=C/c1ccc(CC)cn1,1.51,-4.3,-16.08,8.87,3.23,27.41
N=C1OC(c2ccccc2)C(O)=C1O (centres undefined),0.33,-10.5,6.34,8.48,7.04,-2.61
COc1ccc(Br)c2c1C(=O)CC2,10.21,-14.67,12.53,-2.44,20.7,-15.03

Structure (SMILES),Inhibition (Staphylococcus aureus) [%],Inhibition (Acinetobacter baumannii) [%],Inhibition (Escherichia coli) [%],Inhibition (Klebsiella pneumoniae) [%],Inhibition (Candida albicans) [%],Inhibition (Cryptococcus neoformans) [%]
O=C(O)/C(=C/c1ccccc1)c1ccccc1,7.86,-10.93,11.66,8.35,8.14,-16.02
O=C(O)c1cncc(Br)c1,13.85,-13.95,3.81,4.04,6.23,-7.23
CCCCNC(=O)Nc1ccccc1CC,14.67,10.42,0.25,11.35,3.55,-6.96
Nc1ncnc2c1cnn2C1CCCCC1,-0.45,-2.92,-6.81,9,1.58,-3.99
Cc1ccc(Nc2c(O)ncnc2O)cc1C,-23.26,-4.13,-16.23,1.1,0.31,16.78
O=C(C(Cl)Cl)N1CC2CCC(CC2)C1,-8.6,7.03,-13.8,1.03,-0.88,23.84
CN1CCC(=C2c3ccccc3C(O)c3ccccc32)CC1 (centres undefined),1.61,-19.91,15.16,2.29,0.03,-16.59
Cc1ccc([N+](=O)[O-])cc1NC(=O)Nc1cccc(F)c1,33.45,-10.69,8.59,12.62,18.3,-9.48
CCOc1ccc(NC(=O)N(O)C2(C#N)CCCCC2)cc1,13.16,8.44,2.02,18.05,5.54,-2.32
Nc1nc(N)nc(-c2ccccc2-c2nc(N)nc(N)n2)n1,10.97,8.5,-2.58,13.54,6.82,-8.57
Oc1cc(-c2nn[nH]n2)nc(O)n1,15.18,-5.46,13.37,14.33,1.84,0.69
C#CCNc1ccc(C(=O)OCC)cc1,7.69,8.65,-0.61,11.49,5,-3.8
CCOCc1cc(O)nc(SC)n1,12.32,-13.24,14.73,11.3,-0.55,-4.91
CCOC(=O)C1(C#N)C(=O)CS/C1=N/c1ccccc1Cl (centres undefined),19.69,6.45,0.68,8.87,1.9,-13.01
CCN(CC)CCN1c2ccccc2Sc2ccc3ccccc3c21,2.63,-0.08,11.87,8.87,0.24,-5.58
COc1cc(-c2ccc(NC(=O)NC3CC3)c(OC)c2)ccc1NC(=O)NC1CC1,15.12,-9.96,13.19,5.08,3.52,-5.24
CSc1ccc(NC(=O)Nc2ccccc2C(N)=O)cc1,16.3,11.66,11.12,15.39,4.24,3.99
Cc1nc(O)c(Cc2ccccc2O)c(-c2ccccc2)n1,22.69,-8.89,10.21,16.82,2.26,5.06
NC1=C2C(=O)c3ccccc3C(=O)C2=C(N)CC1,-13.27,1.08,-5.53,8.56,22.9,-5.51
CCOc1ccc(NC(=O)Nc2cc(C(C)C)c(O)cc2C)cc1,12.02,-0.68,-2.75,20.87,4.16,-21.1
Cc1cccc(N=C(S)Nc2cccc(C)n2)n1,2.02,12.82,3.58,8.62,3.4,-9.05
O=C1COc2c1ccc(O)c2O,0.46,-23.14,5.49,7.13,0.16,-9.43
COc1ccccc1N1C(=O)CC(Sc2ccccc2N)C1=O (centres undefined),13.62,1.84,10.06,1.73,0.29,-6.31
Cc1ccc(S(=O)(=O)Oc2cc(N)c3c(n2)CCC3)cc1,2.13,-12.3,7.8,9.4,1.38,-7.75
